Results filed as inconclusive are left out. Active and inactive are the calls of the source. Unless noted, the call rests on the fitted dose curve; in most records, active means well fitted curve in the direction sought with a large enough effect in the repeat runs; inconclusive means weak or mixed curves; inactive means no such curve, though single readings can be large; an effect the other way counts as inactive or inconclusive.
How the values were obtained:
[1] = target: Thyrotropin receptor (Homo sapiens) (UniProt P16473); assay: qHTS assay to identify small molecule agonists of the thyroid stimulating hormone receptor (TSHR) signaling pathway (AID 1224843; calls by dose curve; further: nearly all actives have a fitted effect of over 45% in size)
Sequence of Thyrotropin receptor (Homo sapiens) (P16473 whole entry, looked up): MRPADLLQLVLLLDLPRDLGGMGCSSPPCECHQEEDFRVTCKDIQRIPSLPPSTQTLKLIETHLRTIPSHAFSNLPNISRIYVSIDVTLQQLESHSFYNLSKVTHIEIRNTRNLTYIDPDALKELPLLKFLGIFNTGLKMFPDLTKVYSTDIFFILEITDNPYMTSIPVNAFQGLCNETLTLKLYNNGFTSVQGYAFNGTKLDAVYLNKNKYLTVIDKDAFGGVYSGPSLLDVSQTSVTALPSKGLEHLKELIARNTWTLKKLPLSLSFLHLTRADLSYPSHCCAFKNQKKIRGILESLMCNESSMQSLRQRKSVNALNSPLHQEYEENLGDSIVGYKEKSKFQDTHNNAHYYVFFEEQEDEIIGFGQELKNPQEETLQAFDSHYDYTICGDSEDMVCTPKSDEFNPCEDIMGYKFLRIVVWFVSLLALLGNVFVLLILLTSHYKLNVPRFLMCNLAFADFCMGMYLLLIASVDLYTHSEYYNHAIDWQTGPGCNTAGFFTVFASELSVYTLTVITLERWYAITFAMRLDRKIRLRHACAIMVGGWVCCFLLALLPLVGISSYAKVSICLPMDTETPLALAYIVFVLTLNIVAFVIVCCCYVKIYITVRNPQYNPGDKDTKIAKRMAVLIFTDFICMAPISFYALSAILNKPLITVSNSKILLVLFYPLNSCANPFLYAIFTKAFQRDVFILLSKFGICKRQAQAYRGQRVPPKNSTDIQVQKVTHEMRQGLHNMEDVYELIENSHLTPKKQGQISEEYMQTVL
How it was run: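 Steps: seed 800 TSHR-HEK293 cells per well; add test compound and hold 30 min at ambient temperature; dispense cAMP-d2 then anti-cAMP cryptate; incubate 1 h at ambient; measure fluorescence intensity.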

[2] = qHTS assay to identify small molecule agonists of the hypoxia (HIF-1) signaling pathway - cell viability counter screen (AID 1224844; calls by dose curve; further: nearly all actives have a fitted effect of over 50% in size)
How it was run: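 Cells (HRE-bla ME-180, 2,000 per well) sat 5 hrs at 37C, got compound for 17 hrs, were read for CCF4-AM FRET, and were finally lysed with CellTiter-Glo for a 30 min room-temperature luminescence read.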

[3] = qHTS assay to identify small molecule agonists of H2AX (AID 1224845; active means well fitted activation curve with a large enough effect in the signal ratio in the repeat runs, not every such curve was filed as active; the % refers to the signal ratio)
How it was run: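 Wild-type CHO-K1 cells, plated overnight, exposed 3hr at 37C to 15 concentrations (0.76% DMSO final). Lysed, then HTRF anti-pH2AX (S139) cryptate and anti-H2AX-d2 antibodies, 24 hr room temperature; 665/620 nm emission read.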

[4] = qHTS assay to identify small molecule agonists of the hypoxia (HIF-1) signaling pathway (AID 1224846; active means well fitted activation curve with a large enough effect in the signal ratio in the repeat runs, not every such curve was filed as active; the % refers to the signal ratio)
How it was run: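 A low-serum medium (0.5% dialyzed FBS) holding 2,000 HRE-bla ME-180 cells per well is preincubated for 5 hrs, dosed with compounds by pintool, and kept a further 17 hrs at 37C, 5% CO2 before CCF4-AM FRET detection of beta-lactamase.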

[5] = qHTS assay to identify small molecule agonists of H2AX - cell viability counter screen (AID 1224847; calls by dose curve; further: top concentration of the series differs between compounds; nearly all actives have a fitted effect of over 30% in size)
How it was run: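 Cells plated first: CHO-K1, 1000 per well in 10% FBS medium, incubated overnight at 37C. Then 15-point compound titration added (final DMSO 0.76%) for 3 hr. Finally CellTiter-Glo added and luminescence read.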

[6] = qHTS RealTime-Glo MT Cell Viability Assay in HepG2 cells - 24 hour (AID 1224867); further: nearly all actives have a fitted effect of over 50% in size
How it was run: (§1)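 Cell number in HepG2 cultures estimated from NanoLuc luminescence generated by metabolic reduction of a prosubstrate by living cells. The homogeneous, nonlytic format allowed repeated reads at 0, 8, 16, 24, 32 and 40 h of compound exposure.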

[7] = qHTS RealTime-Glo MT Cell Viability Assay in HEK293 cells - 32 hour (AID 1224868); further: top concentration of the series differs between compounds; nearly all actives have a fitted effect of over 50% in size
How it was run: (§2)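 Homogeneous bioluminescent viability format in HEK293 cells (600 cells/well). Following 5 h at 37 C/5% CO2, 23 nL compound was pintooled; the signal was measured repeatedly during 40 h incubation.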

[8] = A CellTox Green Cytotoxicity Assay to monitor cytotoxicity in HEK293 cells - 0 hour (AID 1224869); further: nearly all actives have a fitted effect of over 50% in size
How it was run: (§3)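 Fluorescence intensity, read at 0, 8, 16, 24, 32 and 40 h of compound treatment, reflected dye binding to DNA of dead HEK293 cells; compounds (23 nL, DMSO) were added 5 h after plating cells with reagent.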

[9] = qHTS RealTime-Glo MT Cell Viability Assay in HepG2 cells - 40 hour (AID 1224870); further: nearly all actives have a fitted effect of over 50% in size
How it was run: (§4)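 HepG2 cells (600/well) mixed with RealTime-Glo MT reagent, settled 5 h at 37 C/5% CO2 before compound addition. Nonlytic NanoLuc luminescence from viable-cell prosubstrate reduction read repeatedly during 40 h treatment at 37 C.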

[10] = A CellTox Green Cytotoxicity Assay to monitor cytotoxicity in HEK293 cells - 40 hour (AID 1224871); further: nearly all actives have a fitted effect of over 45% in size
How it was run: as §3

[11] = qHTS RealTime-Glo MT Cell Viability Assay in HEK293 cells - 16 hour (AID 1224872)
How it was run: as §2

[12] = qHTS RealTime-Glo MT Cell Viability Assay in HepG2 cells - 8 hour (AID 1224873); further: nearly all actives have a fitted effect of over 55% in size
How it was run: as §4

[13] = qHTS RealTime-Glo MT Cell Viability Assay in HEK293 cells - 40 hour (AID 1224874); conditions: RealTime-Glo luminescence; max response: hits give low values; further: nearly all actives have a fitted effect of over 50% in size
How it was run: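 Viable HEK293 cells reduce a cell-permeant prosubstrate; the product diffuses out and is consumed by NanoLuc in the medium to give light. Compounds went in after a 5 h incubation and plates were read over the treatment course.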

[14] = A CellTox Green Cytotoxicity Assay to monitor cytotoxicity in HEK293 cells - 24 hour (AID 1224875); further: nearly all actives have a fitted effect of over 45% in size
How it was run: as §3

[15] = A CellTox Green Cytotoxicity Assay to monitor cytotoxicity in HepG2 cells - 16 hour (AID 1224876); further: nearly all actives have a fitted effect of over 45% in size
How it was run: (§5)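 Using 1536-well format, dye-containing HepG2 suspension was seeded, allowed 5 h at 37 C/5% CO2, dosed by pintool with compounds, positive and negative controls, and imaged for fluorescence across 40 h.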

[16] = qHTS RealTime-Glo MT Cell Viability Assay in HepG2 cells - 32 hour (AID 1224877); further: nearly all actives have a fitted effect of over 55% in size
How it was run: as §1

[17] = A CellTox Green Cytotoxicity Assay to monitor cytotoxicity in HepG2 cells - 24 hour (AID 1224878); further: nearly all actives have a fitted effect of over 45% in size
How it was run: as §5

[18] = A CellTox Green Cytotoxicity Assay to monitor cytotoxicity in HepG2 cells - 40 hour (AID 1224879); further: nearly all actives have a fitted effect of over 40% in size
How it was run: as §5

[19] = qHTS assay to identify small molecule agonists of the estrogen related receptor (ERR) signaling pathway from Tox21 library (AID 1224849; calls by dose curve; further: nearly all actives have a fitted effect of over 15% in size); conditions: ERR reporter cell line, ONE-Glo luciferase, 18 h; at 92.4 µM (top of the series) unless noted
How it was run: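 Screening used an NTP-provided ERR luciferase cell line. Compounds in DMSO were added 6 h after seeding and left 18 h at 37 C before a 30 min ONE-Glo step and luminescence reading.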

[20] = qHTS assay to identify small molecule antagonists of the estrogen related receptor (ERR) signaling pathway from Tox21 library (AID 1224848); further: nearly all actives have a fitted effect of over 50% in size
How it was run: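 Luminescent reporter read-out (ONE-Glo) from NTP's ERR cell line after 18 h treatment at 37 C with DMSO-dissolved Tox21 compounds; cells pre-plated 6 h beforehand at 2,000 per well.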
On the % scale 0 is the no-effect control and ±100 the full control effect.

O=C(O)c1ccccc1-n1cc(C(=O)O)c(=O)c2cc(Nc3c(F)cc(F)cc3Cl)c(Cl)cc21
inactive: Potency [1] | Potency [2] | Potency [3] | outcome [4] | Potency [5] | outcome [6] | Potency [7] | Potency [8] | Potency [9] | Potency [10] | Potency [11] | outcome [12] | max response [13] 0.656% | Potency [14] | Potency [15] | Potency [16] | Potency [17]

CC(C)=CCC[C@H](C)CCO
inactive: Potency [1] | Potency [2] | Potency [3] | outcome [4] | Potency [5] | outcome [6] | Potency [7] | Potency [8] | Potency [9] | Potency [10] | Potency [11] | outcome [12] | max response [13] -1.49% | Potency [14] | Potency [15] | Potency [16] | Potency [17]

CC(O)C(C)O (configuration not stated)
inactive: Potency [1] | Potency [2] | Potency [3] | outcome [4] | Potency [5] | outcome [6] | Potency [7] | Potency [8] | Potency [9] | Potency [10] | Potency [11] | outcome [12] | max response [13] 12.1% | Potency [16] | Potency [17] | Potency [18]

CC(C)C/C=C(\C=O)c1ccccc1
inactive: Potency [1] | Potency [2] | Potency [3] | outcome [4] | Potency [5] | activity change, positive = activation [19] -20.3% | outcome [6] | Potency [7] | Potency [8] | Potency [9] | Potency [10] | Potency [11] | outcome [12] | max response [13] 10% | Potency [14] | Potency [16] | Potency [17] | Potency [18]

Cc1ccc2c(Cl)cc(Cl)c(O)c2n1
inactive: Potency [1] | Potency [2] | Potency [3] | outcome [4] | Potency [5] | outcome [6] | Potency [7] | Potency [8] | Potency [9] | Potency [10] | Potency [11] | outcome [12] | max response [13] -5.73% | Potency [14] | Potency [16] | Potency [17] | Potency [18]

CCCC(=O)OCCC(C)C
inactive: Potency [1] | Potency [2] | Potency [3] | outcome [4] | Potency [5] | outcome [6] | Potency [7] | Potency [8] | Potency [9] | Potency [10] | Potency [11] | outcome [12] | max response [13] -1.39% | Potency [14] | Potency [15] | Potency [16] | Potency [17] | Potency [18]

CC(O)CN (configuration not stated)
inactive: Potency [1] | Potency [2] | Potency [3] | outcome [4] | Potency [5] | Potency [20] | activity change, positive = activation [19] 0.61% | outcome [6] | Potency [8] | Potency [9] | Potency [10] | Potency [11] | outcome [12] | max response [13] 1.55% | Potency [14] | Potency [15] | Potency [16] | Potency [17] | Potency [18]

CC(=O)Nc1ccccc1O
inactive: Potency [1] | Potency [2] | Potency [3] | outcome [4] | Potency [5] | Potency [20] | activity change, positive = activation [19] -0.899% | outcome [6] | Potency [7] | Potency [8] | Potency [10] | outcome [12] | max response [13] 2.65% | Potency [14] | Potency [15] | Potency [16] | Potency [17] | Potency [18]

FC1(F)C(F)(F)C(F)(F)C2(F)C(F)(C1(F)F)C(F)(F)C(F)(F)C1(F)C(F)(F)C(F)(F)C(F)(F)C(F)(F)C12F (configuration not stated)
inactive: Potency [1] | Potency [2] | Potency [3] | outcome [4] | Potency [5] | outcome [6] | Potency [7] | Potency [8] | Potency [9] | Potency [10] | Potency [11] | outcome [12] | max response [13] 0.279% | Potency [15] | Potency [16] | Potency [17] | Potency [18]

Cc1cc(N)n(-c2ccccc2)n1
inactive: Potency [1] | Potency [2] | Potency [3] | outcome [4] | Potency [5] | Potency [20] | outcome [6] | Potency [8] | Potency [9] | Potency [10] | Potency [11] | outcome [12] | max response [13] -5.72% | Potency [14] | Potency [15] | Potency [16] | Potency [17] | Potency [18]

CC1(C)CC(O)CC(C)(C)N1[O]
inactive: Potency [1] | Potency [2] | Potency [3] | outcome [4] | Potency [5] | outcome [6] | Potency [7] | Potency [8] | Potency [9] | Potency [10] | Potency [11] | outcome [12] | max response [13] 6.37% | Potency [14] | Potency [15] | Potency [16] | Potency [17] | Potency [18]

CCC[Si](OC)(OC)OC
inactive: Potency [1] | Potency [2] | Potency [3] | outcome [4] | Potency [5] | Potency [20] | activity change, positive = activation [19] -6.41% | outcome [6] | Potency [7] | Potency [8] | Potency [10] | outcome [12] | max response [13] -8.66% | Potency [14] | Potency [15] | Potency [16] | Potency [17] | Potency [18]

C[C@H]1C[C@H]2[C@@H]3CCC4=CC(=O)C=C[C@]4(C)[C@@]3(F)[C@@H](O)C[C@]2(C)[C@@]1(O)C(=O)COP(=O)(O)O
inactive: Potency [1] | Potency [2] | Potency [3] | outcome [4] | Potency [5] | outcome [6] | Potency [7] | Potency [8] | Potency [9] | Potency [10] | outcome [12] | max response [13] -11.1% | Potency [14] | Potency [15] | Potency [16] | Potency [17] | Potency [18]

C=C[Si]1(C)O[Si](C)(C=C)O[Si](C)(C=C)O[Si](C)(C=C)O1 (configuration not stated)
inactive: Potency [1] | Potency [2] | Potency [3] | outcome [4] | Potency [5] | outcome [6] | Potency [7] | Potency [8] | Potency [10] | Potency [11] | outcome [12] | max response [13] -1.07% | Potency [14] | Potency [16]
